In PubChem BioAssay AID1159580 (chemical genetic matrix, 2015):
Where “and” joins values, the source holds several entries; their conditions need not be identical. Identical values can stand only once. The whole screen tested about 5,500 compounds, of which about 2,000 (36%) were called active. Roughly 18% stayed inconclusive and do not appear here. Cut-off read from the data, not from the text of the source: active = normalized growth mostly below about 0.91 (no sharp cut-off); inconclusive = no clear call, values can overlap the other calls; inactive = mostly above about 0.92. This is one part of the list.

Experiment: chemical genetic growth profiling, strain panel (AID 1159580);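 note: tested at 20 µM; growth read once vehicle control cultures reached saturation at 30 °C; 1 = growth at the plate median or of vehicle wells; lower values mean less growth of the strain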
Conditions: S. cerevisiae deletion strains, growth OD

Measured: normalized growth

O=S(=O)(O)CCS
inactive: locus YAL013W, strain DEP1, active compounds read low 1.01 | locus YAL021C, strain ccr4, active compounds read low 0.983 | locus YAL026C, strain drs2, active compounds read low 1 | locus YAL030W, strain snc1, active compounds read low 0.993 | locus YBL061C, strain skt5, active compounds read low 0.966 | locus YBR009C, strain hhf1, active compounds read low 1.01 | locus YBR021W, strain FUR4, active compounds read low 1.01 | locus YBR023C, strain chs3, active compounds read low 0.989 | locus YBR171W, strain sec66, active compounds read low 0.976 | locus YBR229C, strain ROT2, active compounds read low 1.01 | locus YBR231C, strain swc5, active compounds read low 1.01 | locus YBR279W, strain paf1, active compounds read low 0.986 | locus YCL016C, strain dcc1, active compounds read low 0.976 | locus YCL029C, strain bik1, active compounds read low 0.993 | locus YCL069W, strain vba3, active compounds read low 0.979 | locus YCR088W, strain abp1, active compounds read low 0.985 | locus YDL005C, strain med2, active compounds read low 0.949 | locus YDL035C, strain GPR1, active compounds read low 1.02 | locus YDL040C, strain nat1, active compounds read low 0.999 | locus YDL074C, strain BRE1, active compounds read low 1.05 | locus YDL101C, strain DUN1, active compounds read low 1.02 | locus YDL134C, strain PPH21, active compounds read low 1.01 | locus YDL185W, strain tfp1, active compounds read low 0.985 | locus YDL192W, strain arf1, active compounds read low 0.99 | locus YDR001C, strain nth1, active compounds read low 0.99 | locus YDR069C, strain doa4, active compounds read low 0.992 | locus YDR101C, strain arx1, active compounds read low 1.02 | locus YDR137W, strain rgp1, active compounds read low 0.984 | locus YDR150W, strain NUM1, active compounds read low 1.01 | locus YDR159W, strain sac3, active compounds read low 0.977 | locus YDR162C, strain NBP2, active compounds read low 1.01 | locus YDR195W, strain ref2 0.988 | locus YDR297W, strain sur2, active compounds read low 0.989 | locus YDR318W, strain mcm21, active compounds read low 0.991 | locus YDR334W, strain swr1, active compounds read low 0.982 | locus YDR335W, strain msn5, active compounds read low 0.981 | locus YDR388W, active compounds read low 0.978 | locus YDR392W, strain spt3, active compounds read low 0.928 | locus YDR502C, strain sam2, active compounds read low 0.995 | locus YEL003W, strain gim4, active compounds read low 0.998 | locus YEL037C, strain rad23, active compounds read low 0.985 | locus YEL061C, strain CIN8 (second series), active compounds read low 1.01 | locus YEL061C, strain CIN8, active compounds read low 1.01 | locus YER015W, strain faa2, active compounds read low 0.998 | locus YER016W, strain bim1, active compounds read low 0.945 | locus YER110C, active compounds read low 0.987 | locus YER111C, strain swi4, active compounds read low 0.981 | locus YER155C, strain BEM2 (second series), active compounds read low 1 | locus YER155C, strain BEM2, active compounds read low 1.01 | locus YER167W, strain BCK2, active compounds read low 0.996 | locus YFR010W, strain ubp6, active compounds read low 1.01 | locus YGL078C, strain dbp3, active compounds read low 0.976 | locus YGL086W, strain mad1, active compounds read low 0.997 | locus YGL167C, strain pmr1, active compounds read low 0.985 | locus YGL173C, strain kem1, active compounds read low 0.998 | locus YGL227W, strain vid30, active compounds read low 0.979 | locus YGL240W, strain doc1, active compounds read low 1.01 | locus YGL248W, strain PDE1, active compounds read low 1.03 | locus YGL253W, strain hxk2, active compounds read low 0.986 | locus YGR135W, strain pre9, active compounds read low 0.997 | locus YGR252W, strain gcn5, active compounds read low 0.936 | locus YHR013C, strain ard1, active compounds read low 0.927 | locus YHR027C, strain rpn1, active compounds read low 1.01 | locus YHR030C, strain SLT2, active compounds read low 1.01 and 0.989 | locus YHR079C, strain IRE1 (second series), active compounds read low 0.989 | locus YHR079C, strain IRE1, active compounds read low 0.991 | locus YHR094C, strain hxt1, active compounds read low 0.991 | locus YHR129C, strain ARP1, active compounds read low 1.01 | locus YHR142W, strain chs7, active compounds read low 0.968 | locus YHR200W, strain rpn10, active compounds read low 0.999 | locus YIL066C, strain RNR3, active compounds read low 1.02 | locus YIL073C, strain SPO22, active compounds read low 0.965 | locus YIL125W, strain kgd1, active compounds read low 0.981 | locus YIR030C, strain dcg1, active compounds read low 0.999 | locus YJL092W, strain hpr5, active compounds read low 0.997 | locus YJL095W, strain BCK1 (second series), active compounds read low 0.971 | locus YJL095W, strain BCK1, active compounds read low 1.03 and 0.974 | locus YJL115W, strain asf1, active compounds read low 0.983 | locus YJL129C, strain trk1, active compounds read low 0.946 | locus YJL134W, strain LCB3, active compounds read low 1.01 | locus YJL154C, strain vps35, active compounds read low 0.97 | locus YJL164C, strain tpk1, active compounds read low 0.991 | locus YJL166W, strain qcr8, active compounds read low 1 | locus YJL168C, strain set2, active compounds read low 0.992 | locus YJL187C, strain SWE1 (second series), active compounds read low 1.03 | locus YJL187C, strain SWE1, active compounds read low 0.986 | locus YJR043C, strain POL32, active compounds read low 1.01 | locus YJR066W, strain TOR1, active compounds read low 0.961
